PubChem BioAssay (NCI)
Compounds without any hit were thinned out: in the full panel of roughly 83,000, 20% have a hit.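 In brief: 96-well plates, 48 h treatment, single concentration, percent growth endpoint.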 Calls of active or inactive are those of the source.

test system: OVCAR-3 ovarian; test: NCI-60 one-dose screen, 48 h (100 = growth as untreated, 0 = no growth, -100 = all killed); details: 10 µM unless noted
Method: Growth inhibition of the OVCAR-3 human tumor cell line is measured as a screen for anti-cancer activity. Cells are grown in 96 well plates and exposed to the test compound for 48 hours. Compounds are tested at a single concentration, which is 10^-5 M for most compounds. The reported endpoint is percent growth (GI% or GIPRCNT), where numbers from 0 - 100% represent growth inhibition, and numbers from -100% - 0 represent cell death. For example, a value of 40 represents 60% growth inhibition. A value of 0 means no net growth occurred over the course of the experiment. A value of -40 indicates 40% of cells at the beginning of the experiment died by the end of the experiment. A value of -100 means all cells are dead at the end of the experiment.
NCI-60 Human Tumor Cell Lines Screen was performed using the standard one-dose NCI protocol, which is described in more detail at https://dtp.cancer.gov/discovery_development/nci-60/default.htm.
Compounds with GIPRCNT values below 10 were considered active. Activity score was based on GIPRCNT using the following formula: […]
Score is 0 for GIPRCNT values of 100 or above, 50 for GIPRCNT values of 0, and 100 for GIPRCNT values of -100.

Compound	growth
CCc1ccc(-c2nc(SCC(=O)NC3CCCCC3)n[nH]2)cc1	64% (inactive)
COc1ccc(/C=C/C(=O)c2cccc(NS(C)(=O)=O)c2)cc1	78.1% (inactive)
CC1(C)CC2(C)CC(=O)C1C(C(=O)O)C2C(=O)O (stereo not given)	105% (inactive)
NC(=O)NS(=O)(=O)c1ccc(N2N=C(C(F)(F)F)CC2c2cc(C(F)(F)F)cc(C(F)(F)F)c2)cc1 (stereo not given)	69.7% (inactive)
Oc1ccc(/C=N/Nc2nc3ccccc3s2)c(O)c1	18.6% (inactive)
C=C1CCC2C3(C)COC(c4ccccc4)OC3CCC2(C)C1C/C=C1/C(=O)OCC1OC(C)=O (stereo not given)	100% (inactive)
Cc1ccc2nc(SCC(=O)Nc3ccc(-c4nc5ccccc5s4)c(Cl)c3)[nH]c2c1	111% (inactive)
Cc1ccc(-c2csc(N)n2)cc1	114% (inactive)
CSc1nc(N)c2c(n1)N(C)C=NS2(=O)=O	122% (inactive)
CN(C)CCCN=c1cc2c(=O)n(CCCN(C)C)c(=O)c3c(NCCCN(C)C)cc4c(O)n(CCCN(C)C)c(=O)c1c4c3-2	-39.1% (active)
O=C(N/N=C/c1cccc(O)c1)c1ccc(C(F)(F)F)nc1Nc1cccc(C(F)(F)F)c1	-12.2% (active)
COC(=O)C1CCN(S(=O)(=O)c2ccc(-c3ccccc3)cc2)CC1	114% (inactive)
NC(=NCCCCCCN=C(N)/N=C(\N)Nc1ccc(Cl)cc1)/N=C(\N)Nc1ccc(Cl)cc1	17% (inactive)
O=c1oc2c(cc1-c1ccc([N+](=O)[O-])cc1)C(O)Oc1ccccc1-2 (stereo not given)	111% (inactive)
CC(=O)Nc1ccc(C(=O)COc2ccc(/C=C3\CCc4ccccc4C3=O)cc2)cc1	111% (inactive)
CCc1nn2c(-c3ccc(Cl)cc3C)c(-c3cc(OC)c(OC)c(OC)c3)nc2s1	72.6% (inactive)
COc1cc(/C=C/C(=O)CC(=O)/C=C/c2ccc(OC(=O)CCNC34CC5CC(CC(C5)C3)C4)c(OC)c2)ccc1OC(=O)CCNC12CC3CC(CC(C3)C1)C2	-7.82% (active)
O=C(c1ccccc1)c1ccc(Oc2ccc([N+](=O)[O-])cc2[N+](=O)[O-])cc1	48.7% (inactive)
COc1cc(-c2nnc(-c3nc(-c4cc(OC)c(OC)c(OC)c4)n4ccccc34)o2)ccc1N	77.6% (inactive)
O=C(NC1CCS(=O)(=O)C1)c1ccc(C(=O)c2ccccc2)cc1 (stereo not given)	121% (inactive)

Compound	growth
Cc1ccc(N/N=C(/C(=O)c2ccc(Cl)cc2)c2nc(C)cc(=O)[nH]2)cc1	95.8% (inactive)
Nc1ccc2c(c1Br)Cc1ccccc1-2	99.1% (inactive)
COc1ccc(C2=NN(C(N)=S)C(c3ccc4c(c3)OCO4)C2)cc1 (stereo not given)	-21.5% (active)
O=C(Nc1cccc(Cl)c1)Nc1cccc(Cl)c1	15.1% (inactive)
COc1cccc(-c2nc3cc(NC(=O)c4ccc(Cl)c(C#N)c4)ccc3o2)c1	-30.6% (active)
Cn1ccnc1C(=O)/C=C/c1ccc(C(=O)Nc2nc3ccccc3[nH]2)cc1	7.54% (active)
COc1cccc2c1C(=O)c1c(O)c3c(c(O)c1C2=O)C[C@@](O)(C(C)=O)C[C@@H]3O[C@H]1C[C@H](N)[C@H](O)[C@H](C)O1	-18.7% (active)
OC(c1ccccc1)C(NCc1ccccc1)c1ccccc1 (stereo not given)	111% (inactive)
Cc1ccc(-c2c3c(N)nc(-c4ccncc4)nc3nc3c2c(C)nn3-c2ccccc2)cc1	73.6% (inactive)
COc1ccc(C2=NN(C=O)C(c3cccc(Nc4ccnc5cc(Cl)ccc45)c3)C2)cc1 (stereo not given)	13.8% (inactive)
COc1cc(Cl)cc(-c2nn(-c3cccc(NC(=O)c4cc(C(F)(F)F)cc(C(F)(F)F)c4)c3)cc2-c2ccncc2)c1	25.5% (inactive)
COCCCNS(=O)(=O)c1ncnc2nc[nH]c12	102% (inactive)
O=C1/C(=C/c2ccccc2Cl)CCc2ccccc21	112% (inactive)
CCSc1nc(-c2cccs2)n2nc(-c3ccco3)cc2n1	112% (inactive)
NS(=O)(=O)c1ccc(-n2nc(-c3ccc(Br)cc3)ccc2=O)cc1	70.9% [100 µM] (inactive)
Cn1cnc([N+](=O)[O-])c1Sc1nc(N)nc2nc[nH]c12	22.7% (inactive)
CCCCc1n(Cc2ccc3ccccc3c2)cc[n+]1Cc1ccc2ccccc2c1	-80.1% (active)
N#Cc1ccc(-c2csc(Nc3ccc4nc5n(c(=O)c4c3)CCC5)n2)cc1	116% (inactive)
O=C(COc1cccc(/C=C2\Oc3ccc4ccccc4c3C2=O)c1)c1ccc(Cl)cc1	93.8% (inactive)
O=C(CNC(=O)c1cccc2ccccc12)Nc1ccccc1Cc1ccccc1	15.5% [5 µM] (inactive)
